This note sets out measurements from PubChem BioAssay (Tox21).

Assay [1] in a line: qHTS assay to identify small molecule antagonists of the sonic hedgehog signaling (Shh) pathway (AID 1259369). Further: nearly all actives have a fitted effect of over 45% in size. Further: potency means the concentration at half of the fitted maximal effect. A digest of the protocol:
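For antagonist detection, the reporter line received test compounds together with conditioned medium, incubated 24hr at 37 C, 5% CO2, then luminescence was recorded following 30min room-temperature luciferase reagent incubation.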
On the technique in general: qHTS replaces the single test concentration by a dilution series.

In assay [2] the target is Estrogen receptor beta (Homo sapiens) (UniProt Q92731). As to the kind of experiment: qHTS assay to identify small molecule antagonists of the estrogen receptor beta (ER-beta) signaling pathway (AID 1259378; active means well fitted inhibition curve with a large enough effect in the signal ratio in the repeat runs, not every such curve was filed as active; the % refers to the signal ratio). In outline: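 ER-beta-UAS-bla HEK293T cells in 2% charcoal-stripped FBS medium treated with compound plus 1nM final 17-beta-estradiol for 16 hr at 37C. Beta-lactamase reporter read by FRET substrate fluorescence after 2 hours at room temperature.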
Chain of Estrogen receptor beta (Homo sapiens) (Q92731 whole entry, looked up): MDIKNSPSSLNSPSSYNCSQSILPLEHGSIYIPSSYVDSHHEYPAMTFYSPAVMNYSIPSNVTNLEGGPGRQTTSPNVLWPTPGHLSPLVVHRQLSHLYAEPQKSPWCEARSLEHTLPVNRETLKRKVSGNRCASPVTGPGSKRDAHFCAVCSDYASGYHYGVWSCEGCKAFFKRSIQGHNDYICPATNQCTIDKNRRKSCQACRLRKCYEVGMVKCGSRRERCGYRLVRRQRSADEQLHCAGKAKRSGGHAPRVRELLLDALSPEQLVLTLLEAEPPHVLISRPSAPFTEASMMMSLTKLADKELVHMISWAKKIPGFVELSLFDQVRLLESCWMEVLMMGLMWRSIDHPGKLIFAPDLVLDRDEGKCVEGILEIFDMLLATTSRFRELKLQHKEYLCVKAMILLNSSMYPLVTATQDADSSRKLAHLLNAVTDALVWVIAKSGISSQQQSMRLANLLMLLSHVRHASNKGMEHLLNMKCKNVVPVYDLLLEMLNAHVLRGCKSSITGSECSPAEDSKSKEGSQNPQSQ

A short description of assay [3]: qHTS assay to identify small molecule agonists of the androgen receptor (AR) signaling pathway in the presence of an antagonist - cell viability counter screen (AID 1259379; active means well fitted curve in the direction sought with a large enough effect in the repeat runs; an effect the other way counts as inactive or inconclusive;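 further: MDA-kb2 human breast cancer cells carrying an MMTV luciferase reporter; series mostly up to about 92 µM; nearly all actives have a fitted effect of over 25% in size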). In outline: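 Seed MDA-kb2 at 3,000 cells/well; incubate 5 hr, 37C, 0% CO2. Add nilutamide to 3.0uM final, then pin compounds at 15 concentrations. Incubate 16 hr. Add CellTiter-Fluor at 15 hr, read fluorescence after 1 hr.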

A short description of assay [4]: qHTS assay to identify small molecule agonists of the estrogen receptor beta (ER-beta) signaling pathway - cell viability counter screen (AID 1259380; active means well fitted curve in the direction sought with a large enough effect in the repeat runs; an effect the other way counts as inactive or inconclusive; further: nearly all actives have a fitted effect of over 30% in size; further: potency means the concentration at half of the fitted maximal effect). A digest of the protocol:
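CellTiter-Glo read, 30 min RT, same wells as bla assay; cells ER-beta-UAS-bla HEK293T; 16 hr compound, 37C; medium 2% charcoal-stripped FBS.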

Assay [5] in a line: qHTS assay to identify small molecule antagonists of the estrogen receptor beta (ER-beta) signaling pathway - cell viability counter screen (AID 1259382; active means well fitted curve in the direction sought with a large enough effect in the repeat runs; an effect the other way counts as inactive or inconclusive; further: series mostly up to about 92 µM; nearly all actives have a fitted effect of over 55% in size). A digest of the protocol: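 In this multiplexed counter screen, cells were seeded at 2,000 per well in medium with 2% charcoal-stripped FBS and incubated 6 hr before compound and 1nM final E2 were added. Sixteen hours later, ATP-based luminescence reported viability.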

Assay [6] is described as follows: qHTS assay to identify small molecule agonists or antagonists of the thyroid stimulating hormone receptor (TSHR) signaling pathway - wild type cell line counter screen (AID 1259384). A digest of the protocol:
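Wild-type Hek293 cells, 800/well, 18 h at 37C, then compound with Ro20-1724 for 30 min RT. cAMP by HTRF (cAMP-d2/anti-cAMP cryptate), 1 h RT, fluorescence read. 15 concentrations, triplicates.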

Assay [7] is described as follows: qHTS assay to identify small molecule agonists of the estrogen receptor alpha (ER-alpha) signaling pathway in the presence of an antagonist - cell viability counter screen (AID 1259386; active means well fitted curve in the direction sought with a large enough effect in the repeat runs; an effect the other way counts as inactive or inconclusive;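 further: series mostly up to about 92 µM; cells exposed to compounds for 22 h at 37 °C before the viability read; nearly all actives have a fitted effect of over 30% in size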). A digest of the protocol:
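Viability counter screen using VM7Luc4E2 (full-length ER-alpha, four ERE-luciferase). The cells were treated with compounds alongside ICI-182,780 10.0nM for 22hr, and live-cell protease fluorescence was quantified with CellTiter-Fluor.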

Assay [8] deals with Progesterone receptor (Homo sapiens) (UniProt P06401). As to the kind of experiment: qHTS assay to identify small molecule agonists of the progesterone receptor (PR) signaling pathway (AID 1346784). Further: nearly all actives have a fitted effect of over 30% in size. A digest of the protocol:
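Agonist qHTS: compounds pinned onto 3,000 PR-UAS-bla HEK 293T cells per well in charcoal-stripped serum medium, 16hr at 37C, then beta-lactamase activity measured by LiveBLAzer FRET fluorescence after 2 hours at room temperature.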

The target is the same in assay [9]. As to the kind of experiment: qHTS assay to identify small molecule antagonists of the progesterone receptor (PR) signaling pathway (AID 1346795; active means well fitted inhibition curve with a large enough effect in the signal ratio in the repeat runs, not every such curve was filed as active; the % refers to the signal ratio). A digest of the protocol: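 Antagonist mode with agonist R5020 at 1 nM final and 16 hr incubation at 37C. Reporter was beta-lactamase driven by UAS in HEK293T (PR-UAS-bla), 2% charcoal-stripped serum; signal from LiveBLAzer FRET substrate, 2 hr at room temperature.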

Assay [10] is described as follows: qHTS assay to identify small molecule antagonists of the progesterone receptor (PR) signaling pathway - cell viability counter screen (AID 1346798; active means well fitted curve in the direction sought with a large enough effect in the repeat runs; an effect the other way counts as inactive or inconclusive; further: series mostly up to about 92 µM; nearly all actives have a fitted effect of over 50% in size). In outline: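 Cytotoxicity read as CellTiter-Glo luminescence (30 min, room temperature) in the same wells as the beta-lactamase readout. HEK293T PR-UAS-bla cells in charcoal-stripped 2% FBS received compound and R5020, then 16 h at 37C, 5% CO2.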

Assay [11] in a line: qHTS assay to identify small molecule agonists of the progesterone receptor (PR) signaling pathway - cell viability counter screen (AID 1346799). Further: nearly all actives have a fitted effect of over 45% in size. In outline:
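Cytotoxicity measured by CellTiter-Glo luminescence (30 min, RT) in the same wells as the PR beta-lactamase agonist read. Those HEK293T cells had 16 h compound treatment at 37 C in 2% charcoal-stripped FBS medium.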

Assay [12] is described as follows: qHTS assay to identify small molecule antagonists of the TGF-beta/Smad signaling pathway - cell viability counter screen (AID 1346824; active means well fitted curve in the direction sought with a large enough effect in the repeat runs; an effect the other way counts as inactive or inconclusive; further: nearly all actives have a fitted effect of over 50% in size). In outline: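 SBE-bla HEK 293T cells, incubated overnight, then compound plus 0.25 ng/mL TGF-beta1 (stock added) for 5 hr at 37 C. Viability was read in the same wells by CellTiter-Glo luminescence after 30 min at room temperature.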

Assay [13] can be described thus: qHTS assay to identify small molecule agonists of the TGF-beta/Smad signaling pathway - cell viability counter screen (AID 1346829; active means well fitted curve in the direction sought with a large enough effect in the repeat runs; an effect the other way counts as inactive or inconclusive; further: top concentration of the series differs between compounds; nearly all actives have a fitted effect of over 45% in size). In outline:
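In parallel with the Smad reporter read, viability of HEK 293T cells stably carrying SBE-bla is quantified by ATP luminescence following 5 hr compound treatment.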

Assay [14] can be described thus: qHTS assay to identify small molecule agonists of the TGF-beta/Smad signaling pathway (AID 1346859; active means well fitted activation curve with a large enough effect in the signal ratio in the repeat runs, not every such curve was filed as active; the % refers to the signal ratio; further: series mostly up to about 77 µM). In outline:
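Fluorescence (ex 405 nm; em 460 and 530 nm) was read 2 h after LiveBLAzer FRET substrate at RT. The preceding compound treatment of overnight-plated SBE-bla HEK293T cells lasted 5 h at 37 C.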

In assay [15] the target is Androgen receptor (Homo sapiens) (UniProt P10275). In words: qHTS assay to identify small molecule agonists of the androgen receptor (AR) signaling pathway in the presence of an antagonist (AID 1259381). Further: nearly all actives have a fitted effect of over 15% in size. A digest of the protocol:
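Test compounds at 15 concentrations were incubated for 16hr with MDA-kb2 reporter cells in presence of 3.0uM nilutamide (final). Signal: ONE-Glo luciferase luminescence.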

In assay [16] the target is Thyrotropin receptor (Homo sapiens) (UniProt P16473). As to the kind of experiment: qHTS assay to identify small molecule antagonists of the thyroid stimulating hormone receptor (TSHR) signaling pathway (AID 1259385). Further: nearly all actives have a fitted effect of over 20% in size. A digest of the protocol: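 TSHR-HEK293 cells (800/well) plated 18 h, then compounds with Ro20-1724 and TSH at 1.5 ng/mL final, 30 min at room temperature. cAMP quantified by HTRF (cAMP-d2/anti-cAMP-cryptate, 1 h); 15 concentrations in triplicate.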
Chain of Thyrotropin receptor (Homo sapiens) (P16473 whole entry, looked up): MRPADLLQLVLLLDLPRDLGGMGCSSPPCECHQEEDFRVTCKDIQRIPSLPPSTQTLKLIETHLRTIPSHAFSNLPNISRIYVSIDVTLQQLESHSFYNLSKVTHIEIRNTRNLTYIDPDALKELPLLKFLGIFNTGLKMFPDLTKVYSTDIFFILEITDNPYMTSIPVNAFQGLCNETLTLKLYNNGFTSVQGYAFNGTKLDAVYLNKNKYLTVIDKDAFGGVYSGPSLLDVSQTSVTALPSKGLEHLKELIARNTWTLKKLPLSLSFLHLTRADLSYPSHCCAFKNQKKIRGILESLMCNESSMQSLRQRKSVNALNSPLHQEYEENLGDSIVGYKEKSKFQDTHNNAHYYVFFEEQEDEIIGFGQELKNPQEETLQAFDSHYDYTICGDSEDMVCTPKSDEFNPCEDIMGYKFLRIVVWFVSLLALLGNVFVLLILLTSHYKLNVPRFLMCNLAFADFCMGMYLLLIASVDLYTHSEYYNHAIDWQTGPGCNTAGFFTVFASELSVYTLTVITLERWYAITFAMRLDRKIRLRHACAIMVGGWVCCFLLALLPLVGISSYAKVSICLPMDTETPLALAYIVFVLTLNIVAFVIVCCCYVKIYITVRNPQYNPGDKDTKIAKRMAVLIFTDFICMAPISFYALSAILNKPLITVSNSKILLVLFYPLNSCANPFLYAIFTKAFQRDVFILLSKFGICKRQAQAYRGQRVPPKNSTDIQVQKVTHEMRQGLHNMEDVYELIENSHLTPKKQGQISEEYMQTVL

Assay [17] addresses Thyrotropin-releasing hormone receptor (Homo sapiens) (UniProt P34981). In words: qHTS assay to identify small molecule antagonists of the thyrotropin-releasing hormone receptor (TRHR) signaling pathway (AID 1346877; active means well fitted inhibition curve with a large enough effect in the repeat runs, not every such curve was filed as active; further: series mostly up to about 51 µM). A digest of the protocol:
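Following an 18 h incubation at 37 °C and a 2 h calcium dye load, TRHR-HEK293 cells were exposed to compound (5 min, room temperature) and challenged with TRH, 1 nM final.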

For assay [18] the target is unchanged. In words: qHTS assay to identify small molecule agonists of the thyrotropin-releasing hormone receptor (TRHR) signaling pathway (AID 1346891). Further: series mostly up to about 58 µM. A digest of the protocol:
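Agonist-mode intracellular calcium readout: kinetic fluorescence over 3 min at 1 s intervals after compound addition to TRHR-HEK293 cells (18 h seeded, 2 h dye-loaded at 37 C). Fifteen concentrations, triplicates.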

Assay [19] has as its target Estrogen receptor beta (Homo sapiens) (UniProt Q92731). As to the kind of experiment: qHTS assay to identify small molecule agonists of the estrogen receptor beta (ER-beta) signaling pathway (AID 1259377; active means well fitted activation curve with a large enough effect in the signal ratio in the repeat runs, not every such curve was filed as active; the % refers to the signal ratio). In outline:
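Ratiometric beta-lactamase FRET read-out came after 2 h substrate loading at room temperature. It followed 16 h compound treatment at 37C of GripTite HEK293T cells carrying a UAS-bla reporter, plated in 2% charcoal-stripped FBS medium.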

The target in assay [20] is Estrogen receptor (Homo sapiens) (UniProt P03372). As to the kind of experiment: qHTS assay to identify small molecule agonists of the estrogen receptor alpha (ER-alpha) signaling pathway in the presence of an antagonist (AID 1259383). Further: top concentration of the series differs between compounds; nearly all actives have a fitted effect of over 15% in size. A digest of the protocol:
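Stably transfected VM7Luc4E2 reporter cells, kept 5 days in charcoal-stripped serum, received ICI-182,780 at 10.0nM final before compound addition. Following 22hr incubation at 37C and 5% CO2, luciferase signal was read by luminescence.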

Values without a mark were called inactive. Results filed as inconclusive are left out. Activity calls are given as the source filed them. Unless noted, the call rests on the fitted dose curve.

Chain of Estrogen receptor (Homo sapiens) (P03372 whole entry, looked up): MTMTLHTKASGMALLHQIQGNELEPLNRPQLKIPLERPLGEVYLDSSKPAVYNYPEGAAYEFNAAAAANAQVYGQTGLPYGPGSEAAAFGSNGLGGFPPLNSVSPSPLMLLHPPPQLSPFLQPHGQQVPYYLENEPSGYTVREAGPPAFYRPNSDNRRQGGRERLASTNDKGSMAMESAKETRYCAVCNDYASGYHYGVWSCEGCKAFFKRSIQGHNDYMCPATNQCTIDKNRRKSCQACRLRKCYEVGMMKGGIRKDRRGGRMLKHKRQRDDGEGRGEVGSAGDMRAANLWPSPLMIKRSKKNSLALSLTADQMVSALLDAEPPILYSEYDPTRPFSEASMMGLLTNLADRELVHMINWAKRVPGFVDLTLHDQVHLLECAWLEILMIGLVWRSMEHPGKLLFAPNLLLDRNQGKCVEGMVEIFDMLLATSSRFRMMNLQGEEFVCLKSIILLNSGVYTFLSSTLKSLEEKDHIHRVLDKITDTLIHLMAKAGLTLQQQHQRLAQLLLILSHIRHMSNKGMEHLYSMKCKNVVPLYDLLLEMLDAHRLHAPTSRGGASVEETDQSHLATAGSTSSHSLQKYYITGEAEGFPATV
Chain of Progesterone receptor (Homo sapiens) (P06401 whole entry, looked up): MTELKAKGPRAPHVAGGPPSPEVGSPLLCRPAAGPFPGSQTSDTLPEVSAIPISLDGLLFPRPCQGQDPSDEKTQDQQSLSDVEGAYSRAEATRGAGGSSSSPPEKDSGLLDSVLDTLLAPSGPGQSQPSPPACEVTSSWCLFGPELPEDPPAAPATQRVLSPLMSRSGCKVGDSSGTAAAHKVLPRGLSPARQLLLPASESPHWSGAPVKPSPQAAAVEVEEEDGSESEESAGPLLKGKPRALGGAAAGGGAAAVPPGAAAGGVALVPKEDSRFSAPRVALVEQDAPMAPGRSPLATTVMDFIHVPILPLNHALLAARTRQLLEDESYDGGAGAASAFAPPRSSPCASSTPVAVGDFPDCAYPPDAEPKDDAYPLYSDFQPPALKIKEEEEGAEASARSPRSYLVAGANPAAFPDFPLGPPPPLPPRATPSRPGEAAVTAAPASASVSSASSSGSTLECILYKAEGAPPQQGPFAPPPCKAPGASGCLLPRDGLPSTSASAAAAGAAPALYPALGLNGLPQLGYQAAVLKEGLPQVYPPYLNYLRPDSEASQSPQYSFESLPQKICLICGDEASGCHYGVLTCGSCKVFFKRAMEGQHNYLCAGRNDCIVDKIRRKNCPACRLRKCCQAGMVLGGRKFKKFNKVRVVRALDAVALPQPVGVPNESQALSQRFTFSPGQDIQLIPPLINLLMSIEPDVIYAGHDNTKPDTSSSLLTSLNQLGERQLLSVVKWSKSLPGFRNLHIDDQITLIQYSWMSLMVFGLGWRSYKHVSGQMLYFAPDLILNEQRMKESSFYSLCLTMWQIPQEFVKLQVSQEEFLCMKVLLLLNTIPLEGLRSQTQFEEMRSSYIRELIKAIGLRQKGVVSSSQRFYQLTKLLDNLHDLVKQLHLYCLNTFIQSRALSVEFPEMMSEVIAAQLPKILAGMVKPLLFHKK
Chain of Thyrotropin-releasing hormone receptor (Homo sapiens) (P34981 whole entry, looked up): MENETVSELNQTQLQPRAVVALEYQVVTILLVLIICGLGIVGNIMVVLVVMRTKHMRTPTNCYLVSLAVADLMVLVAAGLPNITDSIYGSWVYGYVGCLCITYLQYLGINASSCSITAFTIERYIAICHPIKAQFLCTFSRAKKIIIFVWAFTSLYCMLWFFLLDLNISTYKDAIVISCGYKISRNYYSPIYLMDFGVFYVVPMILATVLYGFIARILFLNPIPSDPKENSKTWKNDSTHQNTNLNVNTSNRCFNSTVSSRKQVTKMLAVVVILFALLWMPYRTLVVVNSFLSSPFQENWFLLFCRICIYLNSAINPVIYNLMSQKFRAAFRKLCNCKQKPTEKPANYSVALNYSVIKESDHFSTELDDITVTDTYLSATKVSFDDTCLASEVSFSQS
Chain of Androgen receptor (Homo sapiens) (P10275 whole entry, looked up): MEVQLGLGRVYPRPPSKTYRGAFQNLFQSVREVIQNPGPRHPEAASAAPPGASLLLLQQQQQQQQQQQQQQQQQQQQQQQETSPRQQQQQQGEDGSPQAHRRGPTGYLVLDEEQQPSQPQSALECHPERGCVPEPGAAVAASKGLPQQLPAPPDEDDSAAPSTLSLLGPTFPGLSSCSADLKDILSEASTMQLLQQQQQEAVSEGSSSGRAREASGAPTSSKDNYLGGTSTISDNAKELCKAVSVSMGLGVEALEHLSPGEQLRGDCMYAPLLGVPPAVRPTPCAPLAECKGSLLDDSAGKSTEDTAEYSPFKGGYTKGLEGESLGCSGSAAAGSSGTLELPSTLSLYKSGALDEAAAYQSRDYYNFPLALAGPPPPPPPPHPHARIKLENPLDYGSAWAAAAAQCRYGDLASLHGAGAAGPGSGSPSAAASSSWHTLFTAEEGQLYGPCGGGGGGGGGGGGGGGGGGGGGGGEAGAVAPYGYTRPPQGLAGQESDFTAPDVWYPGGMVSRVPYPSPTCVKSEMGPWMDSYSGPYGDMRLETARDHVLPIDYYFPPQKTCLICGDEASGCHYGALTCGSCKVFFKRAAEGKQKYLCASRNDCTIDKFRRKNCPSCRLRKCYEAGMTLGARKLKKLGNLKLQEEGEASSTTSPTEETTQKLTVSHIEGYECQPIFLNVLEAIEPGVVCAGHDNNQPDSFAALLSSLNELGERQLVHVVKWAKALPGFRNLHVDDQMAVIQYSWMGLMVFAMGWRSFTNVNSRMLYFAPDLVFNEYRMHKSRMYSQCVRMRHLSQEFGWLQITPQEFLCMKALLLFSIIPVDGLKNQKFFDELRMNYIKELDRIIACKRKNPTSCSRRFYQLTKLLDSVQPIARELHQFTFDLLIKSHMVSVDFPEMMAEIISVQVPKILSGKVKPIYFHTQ

Take `Cc1ccc(C(C)C)cc1O`: the Potency result in [1], in assay [2], in assay [3], in assay [4], in assay [7] and in assay [8] was “inactive” throughout. Further, the Potency entry in assay [9], in assay [10] and in [11] was “inactive” in each case. Besides, the outcome in [5], in [6], in assay [12], in assay [13] and in assay [14] was inactive.

As for `NCCCN1CCN(CCCN)CC1`, the Potency entry in assay [1], in assay [3], in [4], in [15], in [16] and in [7] was “inactive” in each case. The Potency result in assay [8], in assay [9], in assay [11] and in assay [18] was “inactive” each time. Besides, the outcome in assay [5], in [6], in assay [12], in assay [13], in [14] and in assay [17] was inactive.

`O=c1[nH]c(=O)n([C@H]2C[C@H](O)[C@@H](CO)O2)cc1C(F)(F)F`: the Potency result in assay [1], in assay [3], in assay [4], in assay [20], in [16] and in assay [7] was “inactive” throughout. The Potency result in assay [8], in assay [9], in assay [10], in assay [11] and in assay [18] was “inactive” in each case. The result in [19], in [5], in assay [6], in [12], in [13] and in [14] was inactive. The result in assay [17] was inactive.

With `C=CCCCCCCCCO`, the Potency result in [1], in [3], in assay [4], in [20], in assay [16] and in assay [7] was “inactive” in each case. In addition, the Potency result in [8], in assay [9], in [10] and in [11] was “inactive” each time. For the same compound, the call in [19], in [5], in assay [6], in assay [12], in assay [13] and in assay [14] was inactive. Also, the compound was called inactive in assay [17].

As to `CCCCCCCCCC#N`, the Potency in assay [1] is 24.2 µM (active). Moreover, the call in assay [19], in assay [5], in [6], in assay [12], in assay [13] and in [14] was inactive. In addition, in assay [17], the outcome was inactive. Moreover, the Potency entry in assay [3], in assay [4], in assay [20], in [16], in assay [7] and in [8] was “inactive” each time. In assay [18], the Potency entry was “inactive”.

As for `CC1=C2[C@H](/C=C(\C)C(=O)O)CC[C@@H](C)[C@H]2CC1`, the figures for the Potency in [1] and in [4] were 56.5 µM (active) and 25.2 µM (active), respectively. Further, the compound was called inactive in assay [19], in assay [6], in [12], in assay [13] and in assay [17]. Moreover, the Potency result in assay [3], in assay [15], in assay [20], in assay [16], in [7] and in assay [8] was “inactive” throughout. In addition, the Potency result in [11] and in assay [18] was “inactive” in each case.

For `CC[C@H]1CC[C@H](NCc2cc3c(cc2OC)[C@H]2C[C@H]2C(=O)N3C)[C@H](c2ccccc2)N1`, the Potency in [1] was 4.33 µM (active). Also, the compound was classed as inactive in assay [19], in assay [5], in assay [6], in assay [12], in [13] and in assay [14]. Besides, the outcome in assay [17] was inactive. Also, the Potency result in [2], in [20], in [16], in [8] and in assay [18] was “inactive” each time.
